# Test results as given in PubChem BioAssay (NCATS).
# Results filed as inconclusive are left out. Unmarked numbers belong to inactive results. Calls come from the whole dose curve; as a rule, active = well fitted cell-killing curve with a large enough effect; inconclusive = small, poorly fitted or top-dose-only effect; inactive = no such curve, though single readings can be large or run the other way.
# Assay: qHTS of pediatric cancer cell lines to identify multiple opportunities for drug repurposing: Primary screen for SK-N-SH cells (AID 1347098); note: nearly all actives have a fitted effect of over 65% in size
# Details: SK-N-SH viability, CellTiter-Glo luminescence, 48 h; series mostly up to 57 µM; activity change, negative = cytotoxic: at the top concentration
# Source text: Drug repurposing or repositioning has been offered as a strategy for drug development in oncology programs. This approach has special potential for childhood cancers and other rare or orphan diseases, where the expected return on new drug development has been a disincentive to pharmaceuticals.
# In this project we exploit the poly-pharmacology of drugs to discover new indications via phenotypic screening of a panel of 19 well-characterized cell lines derived from solid tumors seen in children and adolescents. The goal is to identify approved drugs with previously unrecognized anticancer properties that has the potential to reveal new mechanisms and biological processes involved in carcinogenesis or drug resistance. We employed a titration-based paradigm (quantitative high-throughput screening or qHTS), where all compounds were tested at multiple concentrations for their effect on cell viability. Concentration-response curves (CRCs) were derived directly from the primary screen, and both potency and efficacy values were used to identify compounds with robust bioactivity profiles. We screened the NIH Chemical Genomics Center (NCGC) Pharmaceutical Collection (NPC) and Mechanism Interrogation Plate (MIPE) small molecule collections of approved and investigational compounds against these cell lines; and measured metabolically active cells after 48 hours of compound treatment as a proxy for cell viability.
# Assay Submitter: Nathalia J. Martinez, National Center for Advancing Translational Sciences, National Institutes of Health, Rockville, MD, USA; email: natalia.martinez@nih.gov
# [1] Shen, M et al. Quantitative high-throughput phenotypic screening of pediatric cancer cell lines identifies multiple opportunities for drug repurposing. Oncotarget 2017 Dec 19;9(4):4758-4772. PMID 29435139.
# The cells were obtained from University of North Carolina (UNC), Pediatric Preclinical Testing Program (PPT), and Coriell Institute (CI).
# qHTS cell viability assay:
# Cells were assayed in growth media at a density of 500-1,000 cells/well. Five microliters of cells were dispensed into 1,536-well, white, solid-bottom, TC-treated plates (Greiner Bio One) using a multidrop dispenser and incubated at 37 degrees C, 5% CO2, under a humidified atmosphere for 5 hours. Twenty-three nanoliters of compounds and controls (neutral control DMSO or positive control bortezomib at final concentration of 2.3 µM) were subsequently transferred by Kalypsys pintool. For primary screens, the MIPE collection was tested at 11-point dilutions (final concentrations range from 0.78 nM to 46 µM) and the NPC collection at 8-point dilutions (final concentrations range from 0.59 nM to 46 µM). Compounds tested in follow-up screens were assayed at 11-point dilutions. Cells were incubated for 48 hours, followed by addition of 3 µL of CellTiter-Glo (Promega). After a 15 min incubation at room temperature, samples were analyzed for luminescence intensity using a ViewLux High-throughput CCD imager equipped with clear filters.
# % is set by controls: 0 for no effect and ±100 for the full control effect.
row,Compound,"activity change, negative = cytotoxic"
1,CCOc1ccc(C(=O)OCCN(CC)CC)cc1,-11.3%
2,NC(=O)NS(=O)(=O)c1ccc(N)cc1,-0.996%
3,CCCNC(C)(C)COC(=O)c1ccccc1,-2.02%
4,CCCCCCCC(=O)OCC(COC(=O)CCCCCCC)OC(=O)CCCCCCC,-11.8%
5,COc1ccc(O)cc1,-15%
6,Cc1cccc(Nc2ccccc2C(=O)O)c1C,-9.99%
7,N[C@@H](Cc1ccc(O)cc1)C(=O)O,5.3% [at 11.4 µM]
8,CN1CC(=O)NC1=N,-9.01%
9,O=C(O)Cc1ccc(CCNS(=O)(=O)c2ccc(Cl)cc2)cc1,-9.15%
10,O=C(O)c1cc(=O)c2ccccc2o1,-0.834%
11,C[C@@H]1O[C@@H](OC[C@H]2O[C@@H](Oc3c(-c4ccc(O)c(O)c4)oc4cc(O)cc(O)c4c3=O)[C@H](O)[C@@H](O)[C@@H]2O)[C@H](O)[C@H](O)[C@H]1O,0.133%
12,O=C(O)/C=C/c1ccc(Cn2ccnc2)cc1,2.17%
13,Nc1ncnc(Nc2ccccc2)n1,-35.7%
14,NCC1CCC(C(=O)Oc2ccc(CCC(=O)O)cc2)CC1 (stereo not given),0.321%
15,Cc1c(NC(=O)c2cccnc2)c(=O)n(-c2ccccc2)n1C,-3.91%
16,COc1ccc(Cc2cnc(N)nc2N)cc1OC,4.45%
17,NS(=O)(=O)c1ccc(NC(=O)CCC(=O)O)cc1,3.59%
18,Cc1c(C)c2c(c(C)c1OC(=O)c1cccnc1)CC[C@@](C)(CCC[C@H](C)CCC[C@H](C)CCCC(C)C)O2,1.77%
19,Cc1cccc(C)c1NC(=O)CC12CCCN1CCC2,-13%
20,O=C(O)Cn1c(C(=O)Nc2nc(-c3ccccc3Cl)cs2)cc2ccccc21,-11.5%

row,Compound,"activity change, negative = cytotoxic"
1,CCOC(=O)OC(C)OC(=O)[C@@H]1N2C(=O)[C@@H](NC(=O)[C@H](N)c3ccccc3)[C@H]2SC1(C)C (stereo not given in full),-3.86%
2,CC1CC(OC(=O)c2ccccc2O)CC(C)(C)C1 (stereo not given),-8.7%
3,O=C(O)[C@@H]1[C@H]2C[C@H]3c4[nH]c5ccccc5c4CCN3C[C@@H]2CC[C@@H]1O,-14.7%
4,Cc1ccsc1C(=CCCN1CCC[C@@H](C(=O)O)C1)c1sccc1C,-16.3%
5,CC(=O)Nc1ccc(C(=O)O)cc1,-5.46%
6,Nc1ccc(S(=O)(=O)c2ccc(N)cc2)cc1,-7.09%
7,O=S1(=O)OC(c2ccc(O)cc2)(c2ccc(O)cc2)c2ccccc21,7.98%
8,CC[N+](C)(CC)CCOC(=O)C1c2ccccc2Oc2ccccc21,-12.2%
9,O=C1C(c2[nH]c3ccccc3c2O)=Nc2ccccc21,-2.86%
10,CC(=O)OC[C@H]1O[C@@](COC(C)=O)(O[C@H]2O[C@H](COC(C)=O)[C@@H](OC(C)=O)[C@H](OC(C)=O)[C@H]2OC(C)=O)[C@@H](OC(C)=O)[C@@H]1OC(C)=O,-23.5%
11,CN[C@@H]1[C@H](O)[C@H](NC)[C@H]2O[C@@]3(O)C(=O)C[C@@H](C)O[C@H]3O[C@@H]2[C@H]1O,-20.5%
12,Cc1cc(=O)[nH]c(=S)[nH]1,-6.66%
13,CC(=O)Nc1cccc(O)c1,-10.5%
14,NS(=O)(=O)c1cc(-c2nn[nH]n2)c(NCc2cccs2)cc1Cl,-6.69%
15,O=C(Cn1ccnc1[N+](=O)[O-])NCCO,-0.406%
16,CCCCCOC(=O)Nc1nc(=O)n([C@@H]2O[C@H](C)[C@@H](O)[C@H]2O)cc1F,-9.9%
17,CCN(CC)C(=O)c1cccc(C)c1,-9%
18,CCCCCCCCCCC(CO)CCCCCCCC (stereo not given),-9.53%
19,Cc1ccsc1/C=C/C1=NCCCN1C,16.4%
20,OC[C@@H](O)[C@@H](O)[C@H](O)[C@H](O)CO,-11.7%
